Reference: PubChem BioAssay AID624100 (ICCB-Longwood Screening Facility, Harvard Medical School, 2012)
This is one part of the list. Calls of active or inactive are those of the source.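 How the source made its calls: active means average inhibition over replicates above about 50%, so the earlier screening hit is confirmed (limit read from the data); inactive means the rest, counted as false positives.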

target: Ubiquitin carboxyl-terminal hydrolase isozyme L5 (Homo sapiens) (UniProt Q9Y5K5); assay: retest of human UCH37 deubiquitinase inhibitors, confirmation, biochemical, Ub-AMC cleavage rate, fluorescence (AID 624100); conditions: Proteasome-bound UCH37, Ub-AMC cleavage fluorescence; at 20 µM; hits give high values;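 further: based on cleavage rate fitted by regression over a 30 min kinetic read; 0% = proteasome plus Ub-AMC and 100% = Ub-AMC without proteasome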
Sequence (Q9Y5K5 whole entry, looked up): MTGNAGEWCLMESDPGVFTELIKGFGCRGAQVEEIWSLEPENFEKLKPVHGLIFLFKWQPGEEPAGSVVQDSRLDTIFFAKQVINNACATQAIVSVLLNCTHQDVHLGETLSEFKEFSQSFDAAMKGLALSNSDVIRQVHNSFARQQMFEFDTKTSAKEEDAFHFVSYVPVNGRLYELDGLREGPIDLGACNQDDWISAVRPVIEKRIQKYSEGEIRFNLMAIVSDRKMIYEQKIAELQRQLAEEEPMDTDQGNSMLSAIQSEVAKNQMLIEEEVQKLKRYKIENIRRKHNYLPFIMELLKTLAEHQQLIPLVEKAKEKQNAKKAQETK

| Structure (SMILES) | inhibition |
| --- | --- |
| COc1cccc(C2/C(=C(/O)c3ccc(F)cc3)C(=O)C(=O)N2CCN(C)C)c1 (stereo not given) | 12.7% (inactive) |
| CCOC(=O)c1c(C)[nH]c2c1-c1ccccc1C(=O)C2=O | 90.1% (active) |
| CC1CCCN(C(=O)c2ccc3c(c2)C(=O)N(CCC2=CCCCC2)C3=O)C1 (stereo not given) | 61% (active) |
| COc1ccc(Cn2nnc3c(=O)[nH]c(C4CCN(C(=O)c5ccccc5Cl)CC4)nc32)cc1 | 17.8% (inactive) |
| O=C1C(Cl)=C(Oc2ccccc2)C(=O)c2ccccc21 | 95.2% (active) |
| O=C1Nc2ccc([N+](=O)[O-])cc2C1=Nc1cccc(CO)c1 | -1.27% (inactive) |
| COc1cc(NC(=O)COC(=O)c2ccc([N+](=O)[O-])s2)cc(OC)c1OC | 14.6% (inactive) |
| N#C/C(=C/c1ccc(N2CCOCC2)o1)C(=O)N1CCOCC1 | 29.8% (inactive) |
| O=C(NC1CCCC1)C(c1ccc(N2CCOCC2)cc1)N(C(=O)c1ccco1)c1ccccc1F (stereo not given) | 4.55% (inactive) |
| O=C(OCC(=O)N1CCN(c2ccccc2)CC1)c1ccc([N+](=O)[O-])s1 | 22.8% (inactive) |
